High-throughput results (PubChem)
IL1B NFkB pot – enhancers of NFkB p65 translocation in HUVEC – imaging, IL-1B stimulus, high-content imaging, primary screen; HUVEC IL-1B NFkB p65 nuclear translocation imaging; activation, % at 2 µM; actives 0.3% (n = 94,000); AID 819, 2007;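 active means activation above 40%, about the mean plus 3 SD, also judged a hit on visual image review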;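 further: percent activation is computed from the nuclear over cytoplasmic p65 intensity ratio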
PLK1 PBD inh – Plk1 polo box domain binding inhibitors, primary screen, biochemical, fluorescence polarization. actives 0.13% (n = 97,000). Plk1 PBD phosphopeptide binding. inhibition, %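 (tested at about 20 µM)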. AID 693, 2007; in the data active means inhibition above about 34%, passing the limit was not always enough
Target sequence (P53350 whole entry, looked up, the tested form may be a part): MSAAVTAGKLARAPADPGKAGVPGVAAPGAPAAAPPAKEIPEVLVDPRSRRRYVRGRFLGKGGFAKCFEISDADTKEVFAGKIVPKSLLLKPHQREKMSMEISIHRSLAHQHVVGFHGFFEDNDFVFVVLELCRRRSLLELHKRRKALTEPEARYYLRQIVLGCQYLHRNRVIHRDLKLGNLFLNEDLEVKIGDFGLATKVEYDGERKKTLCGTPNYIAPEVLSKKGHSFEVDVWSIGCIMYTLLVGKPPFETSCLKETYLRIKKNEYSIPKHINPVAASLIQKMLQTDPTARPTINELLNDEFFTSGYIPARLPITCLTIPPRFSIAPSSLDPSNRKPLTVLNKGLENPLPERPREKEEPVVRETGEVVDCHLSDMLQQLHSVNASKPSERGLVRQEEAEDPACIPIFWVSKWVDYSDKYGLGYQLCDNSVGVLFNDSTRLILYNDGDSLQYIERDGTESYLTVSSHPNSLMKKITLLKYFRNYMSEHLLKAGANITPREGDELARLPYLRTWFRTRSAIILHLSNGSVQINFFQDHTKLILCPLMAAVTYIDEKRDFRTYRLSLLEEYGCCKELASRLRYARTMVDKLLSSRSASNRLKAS
Pyk2 oligo antag – antagonists of Pyk2 self-association, primary screen, Q293 cells, FERM NanoBiT luminescence, HTS; Protein-tyrosine kinase 2-beta (Homo sapiens), Q14289; hits give low values; z-score (the deposit names both 25 µM and 10 µM); actives 0.83% (n = 99,000); AID 1347419, 2020;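 active means Z-score of -3 or lower, scaled per plate to the spread of control and sample wells; inactive means z-score above -3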;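 further: negative z-score means lost luminescence so less FERM oligomerization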
NFkB transloc inh – inhibitors of IL-1B driven NFkB p65 nuclear import, primary screen, imaging, HUVEC, IL-1B stimulus, high-content imaging; actives 0.43% (n = 94,000); HUVEC IL-1B NFkB p65 nuclear translocation imaging; AID 796, 2007; inhibition, % at 2 µM;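 active means inhibition above about 30% together with a positive call from visual inspection of the well image, limit read from the data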;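 further: nuclear over cytoplasmic p65 intensity ratio measured by imaging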
HUVEC tox IL1B – cytotoxicity in IL-1B stimulated HUVEC, primary screen, cytotoxicity control for IL-1B NFkB translocation project, imaging, Hoechst nuclear count, IL-1B stimulus; HUVEC cell count loss; cell count reduction, % at 2 µM; actives 0.41% (n = 94,000); AID 845, 2007;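 active means cell count reduction more than 3 SD above the screen-wide mean, cut at about 70% in these data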
PLK1 kinase inh – human PLK1 kinase inhibitors, primary screen, biochemical, TR-FRET | recombinant PLK1 kinase, TR-FRET peptide phosphorylation | inhibition, % at 10 µM | actives 0.53% (n = 97,000) | AID 619, 2007;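 active means inhibition of 50% or more in the single-concentration screen; inactive means inhibition below 50%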
Each line names hits and unclear results; the compound was inactive in the other large screens. A selection: hits, their analogues and other compounds. The true share with any hit is near 2.2%.

COc1ccc(-c2c(C#N)c(SCC(=O)Nc3ccccc3)nc3c2CCCC3)cc1	none
c1ccc(-c2nc(CSc3n[nH]c(-c4cccs4)n3)cs2)cc1	none
O=C1CC(SC(=Nc2ccccc2)Nc2ccccc2)C(=O)N1c1cccc2ccccc12 (configuration not stated)	Pyk2 oligo antag -3
O=C(c1ccc(C(=O)N2CCCc3ccccc32)s1)N1CCCc2ccccc21	Pyk2 oligo antag -3.3
CCCCCCc1nc2ccccc2c(=O)n1NC(=O)c1c(O)c2cccc3c2n(c1=O)CC3	none (no result: Pyk2 oligo antag)
CCc1cc2cc(C)ccc2nc1SCC(=O)N1CCN(C(=O)c2ccco2)CC1	none
COc1ccc(-c2noc(CN(C(=O)c3cccs3)C(C)C)n2)cc1	none
CCOC(=O)C1C(=O)Nc2nc(C)nn2C1c1ccccc1 (configuration not stated)	IL1B NFkB pot 84
CCOC(=O)Cc1csc(NC(=O)CSc2nc(N)c3c(C)c(C)sc3n2)n1	none
CC1SCCN1S(=O)(=O)c1ccc2ccccc2c1 (configuration not stated)	none
CCC(=O)NC(c1cccc([N+](=O)[O-])c1)c1c(OC(C)=O)ccc2ccccc12 (configuration not stated)	Pyk2 oligo antag -3.3
Cc1csc(NC(=O)CSc2nsc(SCC(=O)Nc3nc(C)cs3)c2C#N)n1	Pyk2 oligo antag -4.4
CCC(C)Sc1nc2ccccc2n1CC(=O)O (configuration not stated)	none
CCc1c(C#N)c(SCCC(=O)Nc2ccc(OC)cc2)nc2c1C(=O)CC(C)(C)C2	Pyk2 oligo antag -3.1
COC(=O)c1ccccc1NS(=O)(=O)c1ccc2c3c(cccc13)C(=O)N2	Pyk2 oligo antag -3.7
Clc1ccc(OCc2nc(-c3ccccn3)no2)c(Br)c1	NFkB transloc inh 35.5 (no result: Pyk2 oligo antag)
COc1cc2c(cc1OC)C1(Nc3c-2c(-c2ccccc2)nn3-c2ccccc2)C(=O)Nc2ccccc21 (configuration not stated)	Pyk2 oligo antag -3.2
Cc1cc(N2CCOCC2)cc(C)[n+]1[O-]	IL1B NFkB pot 40.1
Cc1nn(-c2ccccc2)c(C)c1/C=N/NC(=O)c1cc(C(C)(C)C)[nH]n1	none
COc1ccc(N2C(=O)C3CCCN3C2c2ccccc2F)cc1 (configuration not stated)	IL1B NFkB pot 51 (no result: Pyk2 oligo antag)
CCc1cc2cc(C)cc(C)c2nc1SCC(=O)N1CCCC1	HUVEC tox IL1B 94.8
O=C(OCC(=O)N1CCCC1)c1cncc(Br)c1	NFkB transloc inh 98.1, HUVEC tox IL1B 87.8
CN(C)C(=O)CN(C)S(=O)(=O)c1ccc(Cl)cc1	NFkB transloc inh 91.0
Fc1ccccc1C(c1nnnn1C1CCCC1)N1CCN(Cc2ccccc2)CC1 (configuration not stated)	NFkB transloc inh 77, HUVEC tox IL1B 88
CN(c1ccccc1)C(c1ccc(F)cc1)c1nnnn1C1CCCC1 (configuration not stated)	none
COC(=O)C1=C(C)n2nnnc2NC1c1ccc(Cl)cc1 (configuration not stated)	IL1B NFkB pot 42
COc1ccc(CN(C(=O)c2ccc3c(c2)OCCO3)C(C(=O)NC2CCCCC2)c2ccc3ncccc3c2)cc1 (configuration not stated)	none
COCCCNC(=O)c1sc2ncnc(N3CCc4ccccc4C3)c2c1C	none (no result: IL1B NFkB pot, NFkB transloc inh, HUVEC tox IL1B)
CNC(=O)COC(=O)c1cc(=O)[nH]c2ccccc12	none
O=C(Nc1cccnc1)Nc1ccccc1Cl	none
CC(C)Cn1nc(NC(=O)C(C)(C)C)c2cc3ccccc3nc21	none
O=C(Cn1nc(Cc2ccncc2)c2ccccc2c1=O)N1CCc2ccccc2C1	IL1B NFkB pot 72.1 (no result: Pyk2 oligo antag)
O=C(Nc1ccccc1Cl)N1CCN(c2ccccn2)CC1	none
CCOc1ccc(S(=O)(=O)N2CCN(C(=O)c3sccc3C)CC2)cc1	none
O=C(NC(=S)Nc1cccc(NC(=O)c2ccc(Cl)cc2Cl)c1)c1cccs1	none (no result: IL1B NFkB pot, PLK1 PBD inh, NFkB transloc inh, HUVEC tox IL1B, PLK1 kinase inh)
O=C(OCCN1C(=O)c2ccccc2C1=O)c1cc(=O)[nH]c2ccccc12	none
CCCC(C)NC1=NCCCCC1 (configuration not stated)	none
Cc1ccc(NC(=O)CS(=O)CC(=O)Nc2ccc3c(c2)OCO3)cc1Cl (configuration not stated)	none
C=CCSc1nnc2c(n1)OC=Nc1ccccc1-2	NFkB transloc inh 30.3, HUVEC tox IL1B 90.8
